In all, about 33,000 sequences were measured (“E-score (-0.5 to 0.5)”: median about -0.04, highest 2% from about 0.36 on). Shown is part of a subset that was picked to be rich in the highest values.
The sequences below were run against T1, Hmlalpha2 (UniProt P0CY09) (assay: PBM E-score (8-mer binding enrichment) (E-score (-0.5 to 0.5)); higher = stronger / more preferred TF binding). Conditions: protein concentration: 200 nM; construct: GST-full length.
T1 sequence: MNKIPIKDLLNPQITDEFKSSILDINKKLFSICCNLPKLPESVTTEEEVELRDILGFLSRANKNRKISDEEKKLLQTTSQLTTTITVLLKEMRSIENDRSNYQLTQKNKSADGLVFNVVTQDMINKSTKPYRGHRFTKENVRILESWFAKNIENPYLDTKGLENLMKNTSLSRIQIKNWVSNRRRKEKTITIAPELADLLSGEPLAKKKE
Protocol: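 Universal 'all 10-mer' protein binding microarrays (Agilent AMADID 015681) probed with GST-tagged S. cerevisiae TFs (full-length or DBD) made by in vitro transcription/translation (PURExpress), about 100-200 nM. Bound TF was detected with fluorescent anti-GST. Each ungapped 8-mer (which stands for itself and its reverse complement) is scored by the PBM enrichment score (E-score), a modified Wilcoxon-Mann-Whitney statistic from -0.5 to +0.5, computed with the Universal PBM Analysis Suite. Scale: above 0.35 generally sequence-specific binding.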

Sequence	PBM E-score
ACGACATA	0.134
CACGTTGG	0.109
CTGTATTC	0.255
TCCGCGGA	-0.0621
GCGTAAGC	0.183
TCCAACAA	0.264
AACACAGG	0.247
AGATGTAT	0.251
CTGCGAAA	0.0491
AATTACAA	0.436
CTTAACAC	0.419
ATTGAGAA	0.142
TTACCCAA	0.02
ATATACAC	0.422
AAAAAGGA	-0.00436
CTGAGGGC	-0.3
TAACGCCA	0.0809
CAACACCA	0.207
GAAGTCGA	-0.0459
CTCTAGAG	-0.148
AAACAACC	0.168
TTGTTAAA	0.359
ATTACGCG	0.467
CTTACAAC	0.301
ACATGATA	0.435

Sequence	PBM E-score
ACGTGTCT	0.193
AAAGCCAT	0.0384
GCAGCTCA	-0.181
ATACTATG	0.0473
CACACGCA	0.19
ATGTAGAA	0.43
AGCGGTTC	-0.0786
ACTTGAGG	-0.203
GACGTGAA	-0.0003
AGTTAACG	0.248
CTCTACGC	0.0772
AGGTAAAC	0.26
TGTTTTAA	0.382
TCAACAGA	0.149
GACGTAAA	0.28
GTTACAAA	0.303
GTGAAGCA	-0.113
AGCATGAT	0.0873
CTGCCATC	-0.239
GTAAAAAC	0.385
CACACAAC	0.27
CGACTTTA	0.134
ACAACTCA	0.194
ACGTGTTA	0.45
ATCACACA	0.228

Sequence	PBM E-score
CGTATGTA	0.356
AGTTTCGG	-0.031
AAGATCAG	-0.187
AACACGCT	0.387
ATTAACAG	0.261
ACACTACA	0.397
GCTATCAA	-0.0322
CATTAACG	0.277
TCTACAGA	0.133
GCATGCTA	0.00271
CATTACCC	-0.00064
GATTAAAC	0.155
AGGGAGGC	-0.339
ACAAGCGA	0.112
AAGAGCGA	-0.2
ACATGGGT	0.382
CTTTTACC	0.139
GCGCGAAA	0.189
TTACGCAA	0.391
CTTGTATA	0.289
CGGGCAAC	-0.261
ATGAAGAC	0.028
ATACATGG	0.451
CAGTACCG	-0.142
GAGGTCAA	-0.0488

Sequence	PBM E-score
AATTGCGT	0.201
GTTACACA	0.435
ACAGAGAG	-0.0914
ACGAGGGA	-0.0452
ACTTTGAC	0.231
AACATAAC	0.403
AATTACGG	-0.0144
CGTAAACA	0.394
CCCCCGCG	-0.241
ACACGTGA	0.318
GCACAACA	0.187
GGAATACA	0.431
CATGTTGC	0.334
GACATGAC	0.29
TCTAAGCA	-0.0643
ACGGGACT	-0.101
AGAATCTG	-0.187
ACGACATG	0.382
AGTTGAAA	0.0609
CAAAATTC	0.15
CTCAGTAA	-0.0267
AATACAGA	0.204
CATATGTA	0.356
GGCGTTAA	0.216
CTATTAGA	-0.0387

Sequence	PBM E-score
CGCGTAAC	0.342
ATTAACGG	-0.00314
ACAACAGG	0.155
CGTAATCA	0.367
ATTAACGC	0.372
GGCCATTA	0.0102
ACATGAAA	0.302
CCATCACA	0.00393
CTTGTGTC	0.0968
GGGCGAAC	-0.178
GAGCTCCC	-0.322
AATCTGAA	0.102
CGAAAGAA	-0.0556
CAACACAA	0.35
CGATGTGA	0.105
CGGGGCGC	-0.244
GCTATGCA	-0.0142
AGGCCCGC	-0.162
AGCTCTAT	-0.102
ACCTAGTC	-0.177
GAATGTCA	0.0786
AACGTAAC	0.207
ATCACACG	0.371
AGGAAAGC	-0.203
TAATACAA	0.375

Sequence	PBM E-score
AAGGATCT	-0.17
GGAATACC	-0.0768
AATTACTA	0.257
AATGTGTG	0.0802
TAGGTGGA	-0.0803
CGATGATA	0.0847
CCCATACC	-0.159
ACATAACG	0.368
CCTACAAA	0.0287
AAGACAGT	-0.0478
ATGTAAAG	0.473
CACATGCA	0.234
ACTTTACC	0.151
CTGTATAA	0.209
ACGCTATA	0.0242
AAACATGA	0.388
CATTACAC	0.474
ACCACGAG	-0.135
ATGTAACC	0.304
ATAGATTA	0.151
GTTGGCGA	-0.0755
ACACAGCA	0.358
CATGTACA	0.458
CACTGTTA	0.0828
GAACACGC	0.299

Sequence	PBM E-score
ATCTTTCA	0.0227
GTTTGGCA	-0.0431
GCGTTAAA	0.366
CTATGTTA	0.414
CATAACAG	0.174
AGATAGAA	-0.166
CGATGTTA	0.353
ATGAGGCG	-0.102
AGCATGAG	0.0355
AATACGTC	0.226
AACATGTA	0.484
AGTGCAGG	-0.159
CGCTGAGA	-0.139
GCATTTCA	-0.082
TCCATGAA	0.043
AGCTGCAG	-0.168
ACATGTCC	0.351
AATTCTTG	0.12
GCGCACAC	-0.189
CTTAAACA	0.128
ATGTTAGC	0.342
GTCAGTAA	0.133
